This passage reports outcome and AC50 results from PubChem BioAssay (EPA / NIEHS).

Records with an inconclusive call do not appear. The source made the active and inactive calls. The calls were made as follows: active = hit-call score of the fitted dose curve at least 0.9, where 1 is the maximum; inconclusive = response in the unintended direction; inactive = score below 0.9.

A short description of the test: ACEA_ER_80hr: ACEA Biosciences xCELLigence Real-Time Cell Analysis on Estrogen Receptor Agonism for Proliferation (AID 2282667). The settings on record: T47D proliferation, impedance (xCELLigence), 80 h. In a few lines:
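T-47D cells monitored by electrical impedance (xCELLigence) with compound present throughout; 80 h timepoint, positive-direction fitting versus DMSO. Eight-point 1:4 dilutions from 100 uM final, duplicate plates.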
As to `CNC`, the result was inactive.
The same measure, in the same setting: the value for `Oc1c(I)cc(I)cc1I` was “inactive”; that for `COc1ccc(C(O)(c2cncnc2)C2CC2)cc1` (stereo not drawn) was “inactive”.
Still for that read-out and setting: for `O=C(OC1CCCCC1)c1ccccc1C(=O)OC1CCCCC1` the value was “inactive”; for `CC(C)(c1ccc(OCC2CO2)cc1)c1ccc(OCC2CO2)cc1` (stereo not drawn), “inactive”.
Turning to `CCC[CH2][Sn]([Cl])([Cl])[Cl]`, the outcome was inactive.
On the same count and under the same terms, for `O=C/C=C/c1ccccc1` the value was “inactive”; for `Nc1ncc([N+](=O)[O-])s1`, “inactive”.
Still for that read-out and setting: the value for `CC(=[OH+])/C=C(/C)[O-].CC(=[OH+])/C=C(/C)[O-].CC(=[OH+])/C=C(/C)[O-].[Al]` was “inactive”; that for `CCOP(=S)(OCC)SCCS(=O)(=O)CC` was “inactive”.
For the compound `COP(=S)(OC)Oc1cc(Cl)c(Br)cc1Cl`, the outcome was inactive.
Same read-out and setting: for `CCN(CC)C(=O)Cl` the value was “inactive”; for `COc1cccc(C=O)c1`, “inactive”.
Turning to `CC(=O)C=C(C)C`, the AC50 (as a rule, the midpoint of the concentration-response curve, whichever way the signal moves) is 10.8 µM (active).
Consider `Cc1ccc(N)cc1Cl`, for which the compound was called inactive.
Same read-out and setting: the value for `CC(Br)C(=O)O` (stereo not drawn) was “inactive”.
Regarding `O=[N+]([O-])c1ccc(O)c([N+](=O)[O-])c1`, the AC50 is 75.8 µM (active).
Consider `O=C(CCl)CCl`, for which the outcome was inactive.
As for `COc1ccc(C=O)cc1OC`, the AC50 was 15.7 µM (active).
For the compound `CC1(C)CCC(Cc2ccc(Cl)cc2)C1(O)Cn1cncn1` (stereo not drawn), the result was inactive.
On to `N#Cc1ccccn1`, for which the call was inactive.
The same measure, in the same setting: for `CCCCP(CCCC)CCCC` the value was “inactive”; for `ClCc1ccccn1`, “inactive”.
With `CCc1ccccc1C`, the AC50 was 0.0879 µM (active).
Consider `O=C(Cc1ccccc1)c1ccccc1`, for which the compound was called inactive.
The same measure, in the same setting: the value for `O=C(c1ccccc1)C(Cl)Cl` was “inactive”; that for `Clc1nc(Cl)nc(Cl)n1` was “inactive”; that for `Nc1ccc(N=Nc2ccc(-c3ccc(N=Nc4c(S(=O)(=O)O)cc5cc(S(=O)(=O)O)c(N=Nc6ccccc6)c(O)c5c4N)cc3)cc2)c(N)c1` was “inactive”.
Still for that read-out and setting: for `CC(=O)OC(c1ccccc1)C(Cl)(Cl)Cl` (stereo not drawn) the value was “inactive”; for `O=C1CCCN1`, “inactive”; for `O=[N+]([O-])c1ccc2c3c(cccc13)CC2`, “inactive”.
On the same count and under the same terms, the value for `CCC(=O)c1ccccc1` was “inactive”.
In the case of `Nc1cccc(Cl)c1`, the result was inactive.
